Screening data deposited in PubChem BioAssay by several laboratories.
A selection: hits, their analogues and other compounds. The true share with any hit is near 4.2%.
CCHF vOTU inh = blocks the CCHF virus ovarian tumor domain protease. CCHFV vOTU protease, Pep-AMC fluorescence. inhibition, % at 11.5 µM. actives 0.55% (n = 370,000)
Mtb betalactam = beta-lactam sensitization of Mtb H37Rv; M. tuberculosis H37Rv growth with meropenem, percent inhibition; inhibition, % at 25 µM; actives 0.27% (n = 330,000); AID 434955; call rule not given here;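 note: growth measured after seven days incubation then overnight dye step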
FBA Mtb inh = inhibits M. tuberculosis FBA enzyme; purified M. tuberculosis FBA, fluorescence read-out; P9WQA3; actives 2.3% (n = 360,000); inhibition, % at 1 µM; AID 588726; in the data active = inhibition above about 27%
Target sequence (P9WQA3 whole entry, looked up): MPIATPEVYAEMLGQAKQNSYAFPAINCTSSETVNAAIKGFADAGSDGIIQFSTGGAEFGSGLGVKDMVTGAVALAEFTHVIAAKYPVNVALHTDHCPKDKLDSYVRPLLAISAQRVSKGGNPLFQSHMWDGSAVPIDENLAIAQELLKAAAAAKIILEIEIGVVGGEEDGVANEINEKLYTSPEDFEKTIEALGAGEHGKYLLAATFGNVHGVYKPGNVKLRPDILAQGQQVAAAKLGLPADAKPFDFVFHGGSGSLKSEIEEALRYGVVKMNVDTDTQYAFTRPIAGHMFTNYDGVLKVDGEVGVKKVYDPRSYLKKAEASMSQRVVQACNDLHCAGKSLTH
GDH-TPI counter-1 = inhibits GDH-TPI coupling enzymes, artifact for Mtb FBA screen; actives 1.2% (n = 360,000); inhibition, % at 4.8 µM; GDH-TPI coupled enzyme counterscreen, NADH absorbance
RecA splice inh = Mtb RecA intein splicing inhibition; AID 2221; inhibition, % (concentration not given with the values); actives 0.75% (n = 290,000); cell-free RecA intein splicing, fluorescence; in the data active = inhibition above about 30%; inconclusive = no clear call, values can overlap the other calls
Mtb FBA inh conf = confirmation of M. tuberculosis fructose-bisphosphate aldolase inhibitors; shares compounds with FBA Mtb inh; purified M. tuberculosis FBA, fluorescence read-out; actives 78% (n = 5,600); inhibition, % at 1 µM; in the data active = inhibition above about 27%
GDH-TPI counter-2 = GDH-TPI inhibition counter-screen for FBA inhibitors. shares compounds with FBA Mtb inh. GDH-TPI coupled enzyme counterscreen, fluorescence. inhibition, % at 1 µM. actives 81% (n = 5,600). AID 652141; in the data active = inhibition above about 10%
A number is an active result; . = inactive; ? = inconclusive; / = not tested or not shown; + = active, no number; ! = a repeat was not active. Cut-off read from the data, not from the text of the source, unless noted: active = inhibition above about 30%; inactive = the rest.

SMILES	CCHF vOTU inh	Mtb betalactam	FBA Mtb inh	GDH-TPI counter-1	RecA splice inh	Mtb FBA inh conf	GDH-TPI counter-2
O=C(O)c1ccccc1NCCO	.	.	48	.	.	138	123
Cc1ccc(NCN2C(=O)C3CC=C(Cl)CC3C2=O)cc1 (stereo unspecified)	.	.	.	.	/	/	/
CC(C(=O)NC(C)(C)C)N1C(=O)c2cccc3cccc(c23)C1=O (stereo unspecified)	.	.	27.2	.	.	.	.
Cc1cc(C)c(S(=O)(=O)/N=C2/C=C(SCC(=O)O)C(=O)c3ccccc32)cc1C	/	/	.	.	/	/	/
CCOC(=O)[C@]12CCCC3=C1N(CCC3)C(=O)[C@@H](CC(=O)NCc1cccc(C(F)(F)F)c1)C2	.	/	/	/	/	/	/
CCNC(=O)/C(C#N)=C/c1c(N2CCN(c3ccccc3)CC2)nc2ccccn2c1=O	.	.	50	.	.	.	17
O=C(N=Nc1c(O)[nH]c2ccc(F)cc12)C1COc2ccccc2O1 (stereo unspecified)	.	.	37.6	.	.	131.1	103.7
O=C(C(=O)N1CCN(C(=O)c2cc(C(F)(F)F)cc(C(F)(F)F)c2)CC1)c1cccc(C(F)(F)F)c1	.	/	/	/	/	/	/
CCOC(=O)c1c(C)oc2ccc(OCC(=O)C(C)(C)C)cc12	.	.	.	.	.	/	/
CC(C)C[C@@H]1COc2cccc(N3CCSCC3)c2S(=O)(=O)N1C	.	/	/	/	/	/	/
COc1ccc(-c2c(C)oc3c(CN4CCCC(C)C4)c(O)ccc3c2=O)cc1OC (stereo unspecified)	.	/	39	.	.	.	.
CCOC(=O)c1sc(N(C)C)nc1-c1ccccc1	.	.	39.0	.	.	135.9	97.0
Cc1ccc2nc(-c3ccc(NC(=O)CNC4CC4)cc3)sc2c1	.	/	28	.	.	48	39
CC(C)c1ccc(NC(=S)Nc2cccc3ccccc23)cc1	.	.	30	.	.	68	55
O=c1c(-c2ccc(Cl)cc2)coc2c(CN3CCOCC3)c(O)ccc12	.	.	30	.	.	30	19
C=CCOc1ccc2c(CC)cc(=O)oc2c1C	.	.	41	.	.	+	164
COC(=O)CSc1nc2ccc(C)cc2[nH]1	.	.	.	.	.	/	/
Nc1nccnc1C(=O)OCC(=O)NC1CCCc2ccccc21 (stereo unspecified)	.	.	94.8	.	/	109.5	96.8
CCOC(=O)[C@]12CCCCC/C=C\1N(CCc1ccc(Cl)cc1)C(=O)[C@H]2CC(=O)N1CCSCC1	.	/	/	/	/	/	/
CCCOP(=O)(OCCC)c1nc(-c2ccccc2)oc1NCc1ccccc1	.	.	57	.	.	.	.
CCOC(=O)C1CCCN(C(=O)c2cc3cc4ccc(OC)cc4nc3o2)C1 (stereo unspecified)	/	.	92.1	.	.	55.1	32.1
COc1cccc(-n2nnnc2SCC(=O)Nc2ccccc2OC)c1	.	.	.	.	.	/	/
COc1ccc(-c2cc3c(=O)n(CC(=O)NCc4cccnc4)nc(C)n3n2)cc1	.	.	28.4	.	.	.	10.8
CC1=CC2=NC(=O)CC(C)(C(=O)N(CC(=O)NC3CCCC3)c3ccccc3C)N2C=C1 (stereo unspecified)	.	.	62.0	.	.	+	+
CCCCNC(=O)c1ccc2c(OCC)n(CCCC)nc2c1	.	.	65	.	.	93	61
SMILES	CCHF vOTU inh	Mtb betalactam	FBA Mtb inh	GDH-TPI counter-1	RecA splice inh	Mtb FBA inh conf	GDH-TPI counter-2
Cc1cc(OCC(=O)NCCCN2CCOCC2)c2c(C)cc(=O)oc2c1	.	.	61	.	.	138	142
CCOC(=O)[C@@]12CCCC=C1N(CCc1ccc(Cl)cc1)C(=O)[C@H]2CC(=O)NCCc1ccccc1OC	.	/	/	/	/	/	/
COc1ccc(CNCC#Cc2ccc(C(F)(F)F)cc2)c(OC)c1	.	/	/	/	/	/	/
O=C(NC1CCCCN(Cc2cccc(C(F)(F)F)c2)C1=O)c1cccc([N+](=O)[O-])c1 (stereo unspecified)	.	/	/	/	/	/	/
CN(C(=O)C1CCCO1)c1nnc(-c2ccccn2)s1 (stereo unspecified)	.	.	67.9	.	.	159.9	146.3
NS(=O)(=O)c1ccc(NC(=O)COC(=O)COc2ccc3ccccc3c2)cc1	.	.	42.3	.	.	55.5	37.4
CNC(=O)/C(C#N)=C/c1c(N2CCCCCC2)nc2ccccn2c1=O	.	.	64	.	.	.	.
CCN1Cc2nnn(Cc3ccccc3)c2-c2ccccc2S1(=O)=O	.	/	/	/	/	/	/
O=C(NC1CCCC1)C1CCN(S(=O)(=O)c2ccc3[nH]c(=O)oc3c2)CC1	.	/	/	/	/	/	/
O=C(Nc1ccc([N+](=O)[O-])cn1)c1ccc(Br)o1	.	.	95.1	.	.	.	.
COP(=O)(OC)c1nc(-c2ccccc2)oc1NCc1ccccc1	.	.	107	.	.	86	70
COc1ccc2cc(C(=O)C3CCCN(C(=O)c4cc5nc(C)cc(C)n5n4)C3)ccc2c1 (stereo unspecified)	.	.	75.1	.	.	97.5	86.9
COC(=O)C[C@H]1CC[C@@H]2[C@H](COc3ccc(NC(=O)c4cccc(F)c4)cc3C(=O)N2C)O1	.	/	/	/	/	/	/
CN(Cc1cnc2nc(N)nc(N)c2n1)c1ccc(C(=O)N[C@@H](CCC(=O)O)C(=O)O)cc1	.	.	108.0!	.	.	119.1	108.4
CC(C)C(=O)Oc1ccc(CO)cc1[C@H](CCN(C(C)C)C(C)C)c1ccccc1	.	/	/	/	/	/	/
CN(C)CCCN1C(=O)c2cc3ccccc3cc2C1=O	.	.	.	.	.	/	/
Nc1c(Cl)cc(Cl)cc1C(=O)OCC(=O)N1CCCC1	.	.	95	.	.	137	107
O=C(C1CCCN1S(=O)(=O)c1ccc(Cl)s1)N1CCN(c2ccccc2)CC1 (stereo unspecified)	.	/	/	/	/	/	/
COc1ccc(-c2ccc(C(=O)NCc3ccncc3)c3occc23)c(C)c1	.	/	110.6	.	/	+	+
COc1ccc2nc(C(c3ccc(C)cc3)n3c(-c4ccccc4Br)nc4ccccc43)[nH]c2c1 (stereo unspecified)	.	/	52	/	/	+	+
Cc1coc2c1c(C)cc1oc(=O)c(CC(=O)N[C@H](C(=O)O)C(C)C)c(C)c12	.	.	76	.	.	51	49
Nc1ccccc1C(=O)NCC1(c2ccccc2)CCCC1	.	.	33	.	.	160	128
C[C@H](O)[C@@H]1CN2CCc3c([nH]c4c(-c5ccccc5)cccc34)[C@@H]2C[C@@H]1N(C)C(=O)c1ccco1	.	/	/	/	/	/	/
O=S(=O)(Nc1cccc2ccccc12)c1cccs1	.	.	.	.	.	/	/
CC1CCCCC1NC(=O)c1nn(C)c2c1CS(=O)(=O)c1ccccc1-2 (stereo unspecified)	.	.	.	.	.	/	/
CCOC(=O)[C@@]12CN(C(=O)OC(C)(C)C)CC=C1N(Cc1ccc(OC)cc1)C(=O)[C@H]2CC(=O)N1CCN(C(=O)C2CC2)CC1	.	/	/	/	/	/	/
COC(=O)c1cc(-c2cc(Cl)ccc2OC)c(=O)n2c1CCC2	.	/	/	/	/	/	/
